Active and inactive are the calls of the source. How the source made its calls: active means hit-call score of the fitted dose curve at least 0.9, where 1 is the maximum; inactive means score below 0.9.

The assay in a line: ATG_Oct_MLP_CIS: Attagene CIS-FACTORIAL HepG2 Assay for human Octamer-Binding Transcription Factor (Oct) (AID 2282993). As to conditions: HepG2 Attagene cis-factorial Oct reporter, mRNA; actives raise or lower the signal. As for the experimental part: ATG_CIS is a cell-based, multiplexed-readout assay that uses HepG2, a human liver cell line, with measurements taken at 24 hours after chemical dosing in a 24-well plate.ATG_Oct_MLP_CIS is one of 52 assay component(s) measured or calculated from the ATG_CIS assay. It is designed to make measurements of mRNA induction, a form of inducible reporter, as detected with fluorescence intensity signals by Reverse transcription polymerase chain reaction (RT-PCR) and Capillary electrophoresis technology.Data from the assay component ATG_Oct_MLP_CIS was analyzed into 1 assay endpoint. This assay endpoint, ATG_Oct_MLP_CIS, was analyzed with bidirectional fitting relative to DMSO as the negative control and baseline of activity. Using a type of inducible reporter, measures of mRNA for gain or loss-of-signal activity can be used to understand the reporter gene at the transcription factor-level as they relate to the gene POU2F1. Furthermore, this assay endpoint can be referred to as a primary readout, because this assay has produced multiple assay endpoints where this one serves a reporter gene function. To generalize the intended target to other relatable targets, this assay endpoint is annotated to the dna binding intended target family, where the subfamily is POU domain protein.
Human liver HepG2 cells are transiently transfected with multiple reporter transcription units (MRTUs) in 6-well plates using FuGene 6 reagent (Roche; 3 ml FuGene/1 mg DNA). The MRTU constructs are regulated by a cis-regulating element (promoter). […] A major difference between the CIS and TRANS system is that in CIS activities of endogenous TFs are measured, whereas the TRANS assay evaluates changes in activities of exogenous, chimeric NR-Gal4 proteins. […] At the end of 24 hour incubation, total RNA was isolated using TriZol reagent (Invitrogen). The isolated RNA is then reverse-transcribed using oligo(dT) primer and Mo-MLV reverse transcriptase (Invitrogen) with DNAse I (Ambion) treatment for 30 min. The one-tenth of the produced cDNA was amplified by PCR using Taq DNA polymerase (Invitrogen) and two reporter sequence-specific primers. The PCR products were fluorescently labeled by primer extension with 6-arboxyfluorescein (6-FAM) 5'-labeled reporter sequence-specific primer (2 min at 95 C, 20 s at 68 C and 10 min at 72 C) and these products were digested with 5U of HpaI (New England Biolabs) for 2h at 37 C. The fragments were purified using Qiaquick PCR columns (Qiagen), analyzed on an ABI 3130xL genetic analyzer (Applied Biosystems) with peak positions identified by using a set of X-rhodamine (ROX)-labeled MapMarker1000 molecular weight standards (BioVentures). The raw capillary electrophoresis data was processed using Attagraph software (Attagene).
In the case of `C#C[C@]1(O)CC[C@H]2[C@@H]3CCC4=CC(=O)CC[C@]4(C)[C@H]3CC[C@@]21C`, the outcome was inactive.

As to `O=C(NC(=O)c1c(F)cccc1F)Nc1cc(Cl)c(F)c(Cl)c1F`, the outcome was inactive.

Regarding `COc1ccc(N)cc1`, the call was inactive.

Turning to `O=[N+]([O-])c1ccccc1O`, the compound was called inactive.

In the case of `COc1nn(C(=O)NS(=O)(=O)c2ccccc2OC(F)(F)F)c(=O)n1C`, the compound was called inactive.

As to `C[As+](C)(C)CC(=O)[O-]`, the call was inactive.

As for `O=S(=O)(F)C(F)(F)C(F)(F)C(F)(F)C(F)(F)F`, the compound was classed as inactive.

On to `O=C(O)COc1ccc(Cl)cc1`, for which the compound was classed as inactive.

Take `C1CN2CCN1CC2`: the compound was called inactive.

For the compound `CCOC(=O)CCN(SN(C)C(=O)Oc1cccc2c1OC(C)(C)C2)C(C)C`, the call was inactive.

For the compound `C=CCOC(F)(C(F)(F)F)C(F)(F)F`, the result was inactive.

For the compound `CN(C)C(=S)S`, the call was inactive.

Consider `O=[N+]([O-])c1cccc2ccccc12`, for which the compound was classed as inactive.

Turning to `Cc1cc(C)cc(C)c1`, the call was inactive.

In the case of `CN(N=O)c1ccc([N+](=O)[O-])cc1`, the compound was classed as inactive.

In the case of `N#Cc1ccccc1N`, the outcome was inactive.

For `CCCCC(CC)C(=O)Cl` (stereo not given), the compound was classed as inactive.

With `O=S(=O)(Oc1ccc(Cl)cc1)c1ccc(Cl)cc1`, the call was inactive.

As a reminder, the AC50 is the concentration at which the activity in the assay is half-maximal. For the compound `C=CC(=O)OCC(COC(=O)C=C)(COC(=O)C=C)COC(=O)C=C`, the concentration at half-maximal activity (AC50) was 8.16 µM (active).

For `c1cc[c]([Sb]([c]2ccccc2)[c]2ccccc2)cc1`, the compound was classed as inactive.

In the case of `Cc1cc(Cl)ccc1OC(C)C(=O)O` (stereo not given), the call was inactive.

As to `C[CH2][Hg][S]c1ccccc1C(=O)O`, the AC50 is 2.87 µM (active).

Consider `O=c1nc(O)n(Cl)c(=O)n1Cl`, for which the outcome was inactive.

For `C=C(C)C(=O)OCCCCOC(=O)C(=C)C`, the result was inactive.

For `CC(c1ccccc1)(c1ccc(O)cc1)c1ccc(O)cc1`, the AC50 was 11.1 µM (active).

In the case of `CNC(=O)N(C)c1nc2ccccc2s1`, the compound was called inactive.

With `C=CCc1ccccc1O`, the compound was classed as inactive.

As to `Clc1cccc(Cl)c1Cl`, the compound was called inactive.

For the compound `Fc1cccc(Cl)c1CCl`, the compound was called inactive.

As for `O=C=Nc1ccc(Cl)cc1`, the call was inactive.

On to `CC(C)(c1ccccc1)c1cc(-n2nc3ccccc3n2)c(O)c(C(C)(C)c2ccccc2)c1`, for which the compound was classed as inactive.

Turning to `O=[N+]([O-])c1c2ccccc2cc2ccccc12`, the compound was classed as inactive.

On to `Cc1cc(Cl)ccc1OCCCC(=O)O`, for which the outcome was inactive.

In the case of `O=C1C=CC(=O)c2ccccc21`, the call was inactive.

For `Clc1cnc(Oc2ccc(Oc3ncc(Cl)cc3Cl)cc2)c(Cl)c1`, the result was inactive.

With `Oc1ccc(Cc2ccc(O)cc2)cc1`, the compound was called inactive.

As to `O=C(NC(=O)c1c(F)cccc1F)Nc1ccc(Cl)cc1`, the compound was classed as inactive.

As to `O=[N+]([O-])c1ccc(Nc2ccccc2)cc1`, the compound was called inactive.

Turning to `CCCCC(CC)COC(=O)Cl` (stereo not given), the call was inactive.

Turning to `C[C@]12CC[C@@H](O)C[C@@H]1CC[C@@H]1[C@@H]2CC[C@]2(C)C(=O)CC[C@@H]12`, the compound was classed as inactive.

The record behind these values is PubChem BioAssay (EPA / NIEHS).
